Data: PubChem BioAssay (NCI)
This is part of a sample that, as a whole, favours compounds with a hit. Of some 83,000 tested, about 20% had one in any assay.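 Single-concentration screen, 48 h exposure, 96-well plates. Endpoint: percent growth. Below 10 = active.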 Values without a mark were called inactive. Calls of active or inactive are those of the source.

What follows are compounds tested on HL-60(TB) leukemia (assay: NCI-60 one-dose screen, 48 h (100 = growth as untreated, 0 = no growth, -100 = all killed)). Settings: 10 µM unless noted.
Compound COc1ccc(NC(=S)/N=c2\oc3c(OC)cccc3cc2-c2cc3ccccc3[nH]2)cc1 has a growth of 93.1%. For O=C(CCl)N1c2ccccc2Oc2ccc3ccccc3c21, the growth was -0.539% (active). In the case of Cn1cc(-c2nonc2-c2cn(C)c3ccc(Br)cc23)c2ccccc21, the growth is reported as -18.9% (active). For C#Cc1cccc(NC(=O)c2ccccc2NC(=O)C=C)c1, the growth was 97.7% [8.25 µM]. For COc1ccccc1N1CCN(C(CNS(=O)(=O)c2ccc(Cl)cc2)c2cccnc2)CC1 (centres undefined), the growth was 66.1%. Work on CCOc1cc2c(cc1OCC)C(c1cc(C)c(O)c(C)c1)NCC2 (centres undefined) yielded a growth of 81.7%. For CCOC(=O)c1ccccc1OC(=O)NNc1ccccc1, the growth was -7.77% (active). Compound Cc1ccc(OC(=O)c2ccccc2)cc1 has a growth of 103%. Compound CC[C@H](C)[C@H](NC(=O)[C@H](CCCNC(=N)N)NC(=O)[C@H](Cc1c[nH]c2ccccc12)NC(=O)[C@@H](NC(=O)[C@H](CCCCN)NC(=O)[C@H](CCCCN)NC(=O)[C@@H](NC(=O)[C@@H](NC(=O)[C@@H](NC(=O)[C@H](CCCCN)NC(=O)[C@H](Cc1ccccc1)NC(=O)[C@H](CCCCN)NC(=O)[C@H](CCCCN)NC(=O)[C@H](Cc1ccccc1)NC(=O)[C@@H](NC(=O)[C@@H](N)CCCCN)[C@@H](C)CC)[C@@H](C)O)[C@@H](C)CC)[C@@H](C)CC)C(C)C)C(=O)N[C@@H](Cc1ccccc1)C(=O)NCC(=O)N[C@@H](CCCNC(=N)N)C(=O)N[C@@H](Cc1ccccc1)C(N)=O has a growth of 14.9%. OC(c1ccc(F)c(C(F)(F)F)c1)c1cnccc1NC1CCCCC1 (centres undefined) showed a growth of 30.9%. Work on CCOC(=O)c1c(C)[nH]c(CO)c1C yielded a growth of 97.1%. With CCOc1cccc(C2CC(=O)Nc3cc4c(cc32)OCO4)c1 (centres undefined) the growth was 90.7%. CC(C)(C)c1cc(C(C)(C)c2ccccc2)cc(Cc2cc(C(C)(C)c3ccccc3)cc(C(C)(C)C)c2O)c1O was tested, and the growth was 112%. With CCOC(=O)C1=C(C(F)(F)F)NC(=S)NC1CN1C(=O)c2ccccc2C1=O (centres undefined) the growth was 86.7%. In the case of COc1cc(C2C3=C(COC3=O)Nc3c2ccc2c3CCCC2)cc2c1OCO2 (centres undefined), the growth is reported as -6.76% (active). For COc1ccc2[nH]c(-c3ccccc3)c(C=C(C#N)C#N)c2c1, the growth was -49.1% (active). For COc1ccc(Cl)cc1Nc1nc(C(F)(F)F)ccc1C(=O)N/N=C/c1ccccc1Cl, the growth was -11.3% (active). For CCN(CC)c1ccc(/C=N\NC(=O)/C=C/C=C/c2ccc3c(c2)OCO3)c(O)c1, the growth was 2.66% (active). Cc1ccc(C)c(-c2csc(Nc3ccc(C)c(C)c3)n2)c1 was tested, and the growth was 34.4%. O=C(O)C(CCc1ccccc1)NCc1ccccc1 (centres undefined) gave a growth of 110%. For O=C1C=CC(=O)N1c1ccc(O)cc1, the growth was 112%. In the case of Clc1cc(Cl)c(OCC#CI)cc1Cl, the growth is reported as 47.6%. With CN1CCN(c2ccc3nc4c(nc3c2C(F)(F)F)C(=O)c2ncccc2C4=O)CC1 the growth was -50.4% (active). With O=C1CCC(N2C(=O)c3cccc(NCCCC4CCN(CCNC(=O)c5cc6c(o5)C(=O)c5ccccc5C6=O)CC4)c3C2=O)C(=O)N1 (centres undefined) the growth was 6.69% (active). In the case of C[C@H](C(=O)Nc1ccc(S(N)(=O)=O)cc1)S(=O)(=O)c1ccccc1, the growth is reported as 101%. OCCn1cc(-c2nc(-c3c[nH]c4ncccc34)cs2)c2ccccc21 was tested, and the growth was 79.1%. O=CNc1ccc2c(c1)Cc1cccc(NC=O)c1-2 showed a growth of 70.6%. In the case of Clc1ccc(-c2nc(C(Cl)Cl)nc3cc(-c4ccccc4)nn23)cc1, the growth is reported as 5.27% (active). In the case of CCCCCN1C(=O)/C(=c2\sc3n(c2=O)C2C(NN=3)N(CC)C(=O)N2CC)c2ccccc21 (centres undefined), the growth is reported as -56.6% (active). Work on CC/C(=C(/c1ccc(Cl)cc1)c1ccc(OCCN2CCCC2)cc1)c1ccccc1 yielded a growth of 17.4%. In the case of C#C[C@]1(O)CC[C@H]2[C@@H]3CC=C4c5sc(N=C(N)N)nc5CC[C@]4(C)[C@H]3CC[C@@]21C, the growth is reported as -44.8% (active). For Cc1cc(N)c2cc(NC(=O)/C=C\c3ccccc3Cl)ccc2n1, the growth was -29.3% (active). Compound CO[C@H]1/C=C/O[C@@]2(C)Oc3c(C)c(O)c4c(O)c(c(/C=N/N5C(C)CN(Cc6ccccc6)CC5C)c(O)c4c3C2=O)NC(=O)/C(C)=C\C=C\[C@H](C)[C@H](O)[C@@H](C)[C@@H](O)[C@@H](C)[C@H](OC(C)=O)[C@@H]1C (some centres undefined) has a growth of 161%. O=C(CN1C(=O)/C(=C\c2ccc(Cl)cc2)SC1=S)Nc1ncc(Cc2ccc(Cl)cc2)s1 gave a growth of 102%. In the case of O=C(NC(=S)Nc1ccc(Cl)cc1)c1ccccc1, the growth is reported as 60.5%. For NS(=O)(=O)c1cnccc1-n1ccc(=O)c(S(N)(=O)=O)c1, the growth was 55.9%. With COc1cc(N2C(=O)[C@H](c3ccccc3)C2c2ccc(SC)cc2)cc(OC)c1OC (some centres undefined) the growth was -45.7% (active). In the case of CCN(CC)CCOC(=O)c1ccc(N=Nc2ccc(O)c(OC)c2)cc1, the growth is reported as 97.5%. For CN1CCN(Cc2ccc(NC(=O)c3[nH]ncc3Nc3ccnc4ccsc34)cc2)CC1, the growth was -17.8% (active).
